Bioassay records from PubChem BioAssay.
An excerpt weighted towards active compounds, which were near 31% of everything screened.
CYP2C9 act – increases human cytochrome P450 2C9 activity; P11712; recombinant CYP2C9, luciferin-H conversion, luminescence; stronger effect = higher value; factor 1 = untreated enzyme, 0 = blocked; activation factor at 5 µM; 96,000 tested, 1.4% active; AID 1024;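 active means activation factor of 2 or more for CYP2C9 at a 5 µM dose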;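 further: 0 = sulfaphenazole-blocked wells and 1 = vehicle-only wells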
Target sequence (P11712 whole entry, looked up): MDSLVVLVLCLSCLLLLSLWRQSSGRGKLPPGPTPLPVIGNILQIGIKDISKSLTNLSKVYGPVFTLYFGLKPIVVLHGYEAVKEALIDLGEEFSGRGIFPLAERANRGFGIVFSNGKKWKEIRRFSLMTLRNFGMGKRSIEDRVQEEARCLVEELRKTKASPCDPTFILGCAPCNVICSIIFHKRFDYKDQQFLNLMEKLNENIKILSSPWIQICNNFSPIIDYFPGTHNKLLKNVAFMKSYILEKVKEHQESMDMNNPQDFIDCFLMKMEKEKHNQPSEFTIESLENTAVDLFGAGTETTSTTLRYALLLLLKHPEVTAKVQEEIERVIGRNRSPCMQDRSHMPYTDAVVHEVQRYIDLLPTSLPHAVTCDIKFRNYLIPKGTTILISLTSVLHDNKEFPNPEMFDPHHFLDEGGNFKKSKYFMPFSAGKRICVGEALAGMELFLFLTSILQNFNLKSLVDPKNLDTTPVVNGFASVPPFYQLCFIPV
CYP2C9 inhib – human CYP2C9 inhibition | CYP2C9 Supersomes, luciferin-H conversion, luminescence | P11712 | 96,000 tested, 20% active | inhibition, % at 5 µM;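 active means blocking of liver enzyme CYP2C9 beyond about 50% at 5 µM, limit read from the data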
CYP2C19 act – increases human CYP2C19 enzyme activity; recombinant CYP2C19, luciferin-H EGE luminescence; stronger effect = higher value; 0 = fully inhibited enzyme, 1 = untreated enzyme; P33261; activation factor at 5 µM; 96,000 tested, under 10 active;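 active means activation factor of at least 2 at 5 µM in the primary screen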;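 further: 0 = wells with 2.5 mM tranylcypromine and 1 = vehicle-only wells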
PLAP act – activates human placental alkaline phosphatase | P05187 | purified PLAP enzyme, luminescent substrate read-out; stronger effect = higher value | activation fold at 20 µM | 96,000 tested, 1.2% active; in the data active means activation fold above about 2
CYP2C19 inhib – blocks human cytochrome P450 2C19; CYP2C19 Supersomes, luciferin-H EGE luminescence, 30 min; inhibition, % at 5 µM; 96,000 tested, 21% active;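 active means CYP2C19 inhibition above a set limit at 5 µM in the primary screen, cut at about 50% in these data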;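 further: plate controls were negative control wells for no effect and 2.5 mM tranylcypromine positive control for full effect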
Active calls of the source: *.

For Cc1ccc(NC(=O)/C(=C\c2ccc([N+](=O)[O-])cc2)NC(=O)c2ccccc2)cc1 the results were CYP2C9 act 1.1, CYP2C9 inhib -5, CYP2C19 act 0.9, PLAP act 0.9 and CYP2C19 inhib 7.
For COc1ccc(C(=O)Nc2ccc(Cl)cc2C(=O)NCCO)cc1 the results were CYP2C9 act 0.7, CYP2C9 inhib 32, CYP2C19 act 1, PLAP act 1 and CYP2C19 inhib -1.
Screening CC(C)c1[nH]c(=O)c(C#N)c2c1COC(C)(C)C2 returned CYP2C9 act 1.1, CYP2C9 inhib -6, CYP2C19 act 0.8, PLAP act 1 and CYP2C19 inhib 17.
Screening Cc1cccc(NCc2nc3ccccc3n2Cc2ccccc2)c1 returned CYP2C9 act 0, CYP2C9 inhib 96*, CYP2C19 act 0, PLAP act 20 and CYP2C19 inhib 96*.
`Cc1cc(Cl)ccc1OCC(=O)NCCOc1nc(N2CCOCC2)nc(N2CCOCC2)n1` gave CYP2C9 act 0.8, CYP2C9 inhib 23, CYP2C19 act 0.8, PLAP act 1.4 and CYP2C19 inhib 19.
`O=C(Nc1nc2ccccc2[nH]1)c1ccc(Cl)c(S(=O)(=O)N2CCCC2)c1` gave CYP2C9 act 0.7, CYP2C9 inhib 33, CYP2C19 act 0.6, PLAP act 1.9 and CYP2C19 inhib 43.
`Cc1ccc(C2C3CN(C(C)C)CC=C3C(C#N)=C(N)C2(C#N)C#N)cc1` (stereo unspecified) gave CYP2C9 act 0.5, CYP2C9 inhib 45, CYP2C19 act 0.8, PLAP act 1.3 and CYP2C19 inhib 23.
CCN1CCCC1CNC(=O)CSc1cc(=O)n(CC)c2ccccc12 (stereo unspecified) was read as CYP2C9 act 0.9, CYP2C9 inhib 6, CYP2C19 act 1.1, PLAP act 1.2 and CYP2C19 inhib -7.
For COc1cccc(-c2cc(C(=O)N3C(C)CCCC3C)no2)c1 (stereo unspecified) the results were CYP2C9 act 1.6, CYP2C9 inhib -55, CYP2C19 act 0.6, PLAP act 1.7 and CYP2C19 inhib 44.
For CCOc1ccccc1NC(=O)c1ccc(Cl)c(NC(=O)CC(c2ccccc2)c2ccccc2)c1 the results were CYP2C9 act 0.2, CYP2C9 inhib 80*, CYP2C19 act 0.5, PLAP act 1.1 and CYP2C19 inhib 51*.
For O=C(CCS(=O)(=O)c1ccc(Br)s1)NCc1ccc2c(c1)OCO2 the results were CYP2C9 act 0.2, CYP2C9 inhib 81*, CYP2C19 act 0.6, PLAP act 0.9 and CYP2C19 inhib 35.
For COc1c(C)cccc1C(=O)Nc1ccc(N2CCOCC2)c(Cl)c1 the results were CYP2C9 act 1.7, CYP2C9 inhib -71, CYP2C19 act 0.9, PLAP act 1.5 and CYP2C19 inhib 11.
CCOC(=O)CSc1nc2ccccc2c(=O)n1CCCCCC(=O)NCc1ccco1 was read as CYP2C9 act 0, CYP2C9 inhib 97*, CYP2C19 act 0.4, PLAP act 1.1 and CYP2C19 inhib 60*.
For CCOC(=O)Nc1ccc2c(c1)Sc1ccccc1N2C(=O)CCN1CCOCC1 the results were CYP2C9 act 0.6, CYP2C9 inhib 37, CYP2C19 act 0.4, PLAP act 1.4 and CYP2C19 inhib 60*.
`COC(=O)Cc1[nH]nc2c1C(c1c[nH]c3ccccc13)C(C#N)=C(N)O2` (stereo unspecified) gave CYP2C9 act 0.7, CYP2C9 inhib 26, CYP2C19 act 0.5, PLAP act 1 and CYP2C19 inhib 52*.
Screening O=[N+]([O-])c1ccc(CSc2nc3ccccc3o2)cc1 returned CYP2C9 act 0.8, CYP2C9 inhib 21, CYP2C19 act 0.8, PLAP act 1 and CYP2C19 inhib 16.
CC1(C)Cc2c(c(-c3ccccc3)[nH]c(=O)c2C#N)CO1 was read as CYP2C9 act 1.1, CYP2C9 inhib -8, CYP2C19 act 0.4, PLAP act 1 and CYP2C19 inhib 55*.
`C=CCn1c(SCC(=O)c2ccc(O)c(O)c2)nnc1-c1ccccc1OC` gave CYP2C9 act 1.4, CYP2C9 inhib -41, CYP2C19 act 0.3, PLAP act 0.3 and CYP2C19 inhib 75*.
`CC1=C(C(=O)OC(C)C)C(c2ccccn2)n2ncnc2N1` (stereo unspecified) gave CYP2C9 act 1, CYP2C9 inhib 5, CYP2C19 act 1, PLAP act 1 and CYP2C19 inhib 4.
For COc1nc(-c2ccccc2)c2c(c1C#N)CC(C)(C)OC2 the results were CYP2C9 act 0.5, CYP2C9 inhib 47, CYP2C19 act 0.2, PLAP act 0.9 and CYP2C19 inhib 78*.
